VHR inh color: inhibitors of human VHR1 phosphatase (DUSP3); P51452; recombinant VHR phosphatase, colorimetric substrate read-out; inhibition, % at 20 µM; 50,000 tested, 0.7% active; AID 1992; in the data active means inhibition above about 60%
Target sequence (P51452 whole entry, looked up): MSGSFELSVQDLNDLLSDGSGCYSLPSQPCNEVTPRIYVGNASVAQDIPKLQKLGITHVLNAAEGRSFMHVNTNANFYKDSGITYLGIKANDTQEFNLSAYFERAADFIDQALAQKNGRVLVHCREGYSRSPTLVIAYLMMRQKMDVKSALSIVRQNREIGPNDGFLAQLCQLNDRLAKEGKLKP
The depositor's hits bear a star. This is one part of a sample in which hits are shown more often than they occur.

SMILES | VHR inh color
CCCN(CCC)C(=O)c1cnn(-c2ccccc2)c1NC(=O)c1cccc(F)c1 | 19.4
O=C1NC(=S)N(c2ccc(F)cc2)C(=O)/C1=C/c1ccc(-c2cccc(C(=O)O)c2)o1 | 86.4*
Cc1ccc(N2NC(=O)/C(=C/c3ccc4c(c3)OCO4)C2=O)cc1C | -6.4
Clc1cc2c(cc1CSc1nc3ncccc3[nH]1)OCO2 | 12.0
Cc1ccc(OCC(=O)Nc2sc3c(c2C(N)=O)CCC3)c(C)c1 | 16.1
COC(=O)c1ccccc1NC(=O)COc1ccc2ccccc2c1 | -8.0
COc1ccc(N2C(=O)CC(SC(=N)N3N=C(c4cccs4)CC3c3ccc(Br)cc3)C2=O)cc1 (stereo not given) | 13.1
CCCOC(=O)c1ccc(NC(=O)c2cc(Cl)c(OC)c(Cl)c2)cc1 | -10.8
O=C(O)CN(Cc1ccccc1)S(=O)(=O)c1ccccc1 | -14.5
COc1ccc(C(=O)Nc2cc(C)cc(C)c2)c(OC)c1 | 5.5
CCN(CC)c1ccc(/C=C2\C(=O)NC(=S)N(c3ccc(F)cc3)C2=O)c(OC)c1 | 6.3
COC(=O)Cn1c(=N)n(Cc2ccc(C)cc2)c2ccccc21 | -5.9
Fc1ccccc1-n1nnnc1SCc1cc2c(cc1Cl)OCO2 | 113.6*
O=C(Nc1ccccc1)Nc1nnc(C(c2ccccc2)c2ccccc2)s1 | -18.0
O=C(/C=C/c1ccccc1)CC(=O)C(F)(F)F | 23.0
COC(=O)c1ccc(NC(=O)c2cccc([N+](=O)[O-])c2C)cc1 | 2.1
c1ccc(CN2CCC(N3CCN(Cc4ccccc4)CC3)CC2)cc1 | -8.8
O=C1OC(c2ccc(Cl)cc2)=C/C1=C\c1ccc(F)cc1 | -3.2
CC(=O)C1=C(C)NC(=O)NC1c1ccc(C)cc1 (stereo not given) | -33.6
CC1=C(C(=O)OCCc2ccccc2)C(c2ccccc2OC(C)C)CC(=O)N1 (stereo not given) | -4.9
CCCCOC(=O)C1CN1C(C)(C)C(=O)OCC (stereo not given) | -3.8
O=C(COc1ccccc1)Nc1cc(C(F)(F)F)cc(C(F)(F)F)c1 | -1.5
CCOC(=O)c1c(N)sc(C)c1-c1ccc(OCC)cc1 | 5.2
O=C(NN1CCOCC1)c1cc2ccccc2oc1=O | -16.4
COc1ccc(N2C(=O)NC(=O)/C(=C/c3ccc(-c4ccc(C(=O)O)cc4)o3)C2=O)cc1 | 45.9
SMILES | VHR inh color
Cc1ccc(-c2ccccc2)n1-c1ccc(O)c(C(=O)O)c1 | 99.4*
CCN(CC)CCCCOc1ccc(C(C)C)cc1 | -3.5
Cc1c(/C=C/c2nc3ccccc3c(=O)n2C)c2ccccc2n1C | -1.0
O=C(O)C1CC=CCC1C(=O)N1CCN(c2ccccc2)CC1 (stereo not given) | -24.7
COc1ccc(C(=O)Nc2ccc(Cc3ccncc3)cc2)cc1OC | -5.5
COC(=O)c1c(-c2ccc(OC)c(OC)c2)csc1N | -2.9
NS(=O)(=O)c1ccc(N=Cc2ccc(Cl)cc2)cc1 | -4.4
COc1ccc(C=NCC2OCCc3ccccc32)c(OC)c1 (stereo not given) | -16.4
Cc1ccc(N2CCN(C(=S)c3ccc(-c4cccc([N+](=O)[O-])c4)o3)CC2)cc1 | 90.9*
CCCC1=NN2C(=N)/C(=C/c3ccc(-c4ccc(Cl)cc4Cl)o3)C(=O)N=C2S1 | 9.6
O=C1NN(c2ccccc2)C(=O)/C1=C/c1ccc(-c2ccccc2)o1 | 110.9*
O=C(/C=C/c1ccco1)Nc1scc(-c2cccs2)c1C(=O)O | 12.2
N#Cc1conc1-c1ccc2c(c1)OCO2 | -9.3
O=C(N/N=C/c1ccccc1Br)C(=O)N/N=C/c1ccccc1Br | 5.6
CN1C(=O)NC(=O)/C(=C\c2cc(Cl)c(O)c(Cl)c2)C1=O | 5.3
CC1=C(C(=O)Nc2ccc(Cl)cc2)C(c2ccc([N+](=O)[O-])cc2)NC(=S)N1 (stereo not given) | -9.0
CCN(CC)C(=O)c1sc(NC(=O)COc2ccc3ccccc3c2)c(C(=O)OC(C)C)c1C | 0.9
O=C1NN(c2ccc(Cl)c(Cl)c2)C(=O)/C1=C/c1cccc([N+](=O)[O-])c1 | 78.4*
C/C(=N\N=C1\NC(=O)C(CC(=O)Nc2ccc(Cl)cc2Cl)S1)c1ccc(Cl)cc1 (stereo not given) | -3.0
O=C1NC(=S)N(c2ccc(Br)cc2)C(=O)/C1=C/c1ccc(-c2ccc(C(=O)O)cc2)o1 | 78.5*
CCOC(=O)c1c(NC(=O)c2cc(OC)cc(OC)c2)sc(C)c1CC | -1.8
CNC(=O)/C(=C/c1ccc(-c2ccc(Cl)cc2)o1)NC(=O)c1ccc(Cl)cc1 | 9.0
CCCCOC(=O)c1ccc(NC(C)=O)cc1 | -13.6
O=C(/C=C/c1ccc(-c2ccccc2[N+](=O)[O-])o1)Nc1ccc(-c2nc3ccccc3o2)cc1 | 106.4*
Cc1cc(Br)ccc1N1C(=O)/C(=C/c2cccs2)C(=O)NC1=S | 102.4*
SMILES | VHR inh color
O=C(CSc1ncccn1)N/N=C/c1ccc(F)cc1 | -31.3
COc1ccc(C2c3c(c4ccccc4oc3=O)Oc3c2c(=O)oc2ccccc32)cc1COc1ccccn1 | -6.7
O=C(Nc1ccc(Br)cc1)C1C(c2ccccc2)=C1c1ccccc1 | -10.8
O=C(CC1Sc2ccc(C(F)(F)F)cc2NC1=O)Nc1ccc([N+](=O)[O-])cc1 (stereo not given) | 20.4
CCc1cc2c(=O)c(-c3nc4ccccc4s3)coc2c(CN2CCOCC2)c1O | -19.2
CC1=C(C#N)c2nc(N)c(C#N)c(C)c2/C1=C\c1ccc(Cl)c(Cl)c1 | -5.5
O=C1NC(=S)N(c2ccc(F)cc2)C(=O)/C1=C/c1cc(Cl)c(O)c(Cl)c1 | 78.5*
O=C1NC(=S)N(c2ccccc2)C(=O)/C1=C/c1ccc(-c2ccc(Cl)c(C(=O)O)c2)o1 | 45.2

Source: PubChem BioAssay
